Here are results for one sequence from PMC7862700, “An all-to-all approach to the identification of sequence-specific readers for epigenetic DNA modifications on cytosine”.

Common to all, as to assay: DAPPL (digital affinity profiling via proximity ligation, sequencing); 10 mM Tris-HCl pH 7.5, 50 mM NaCl, 1 mM DTT, 4% glycerol, room temperature, 30 min; GST-TFs on glutathione beads, 16-mer random dsDNA library, 0.1% formaldehyde crosslink after washing; high values mean tight binding
The target of experiment [1] is T1, FEV (Homo sapiens, UniProt Q99581 1-238).
T1 sequence: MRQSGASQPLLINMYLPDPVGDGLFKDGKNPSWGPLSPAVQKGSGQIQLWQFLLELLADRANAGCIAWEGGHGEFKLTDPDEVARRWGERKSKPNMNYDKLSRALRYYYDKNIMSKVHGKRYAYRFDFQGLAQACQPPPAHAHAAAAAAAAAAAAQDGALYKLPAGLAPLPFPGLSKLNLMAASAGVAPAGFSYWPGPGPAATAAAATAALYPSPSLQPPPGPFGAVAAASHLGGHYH
As to conditions: protein: recombinant; tags: N-terminal GST; dsDNA, one strand shown. The essentials:
(§1)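 Binding signal is each hexamer's read frequency for a factor divided by its frequency in the tag-only sample. The factors were GST-fused human transcription factors from yeast, captured on glutathione beads, DNA-barcoded and pooled with that sample. Pools were incubated with 200 nmole of a random double-stranded 16-mer DNA library in Tris/NaCl/DTT/glycerol buffer at room temperature for 30 min, then washed, crosslinked with 0.1% formaldehyde, proximity-ligated with BsaI/T4 ligase (1 h, 37 °C), PCR-amplified and sequenced on an Illumina NextSeq500.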

In experiment [2] the target is ETV5 (Homo sapiens, UniProt P41161 1-510). As to conditions: protein: recombinant; tags: N-terminal GST; dsDNA, one strand shown. The essentials: as §1
In experiment [3] the target is HSF1 (Homo sapiens, UniProt Q00613 1-529). Particulars: protein: recombinant; tags: N-terminal GST; chain copies: 3; dsDNA, one strand shown. The essentials:
as §1

The target of experiment [4] is T2, SPIC (Homo sapiens, UniProt Q8N5J4 1-248).
T2 sequence: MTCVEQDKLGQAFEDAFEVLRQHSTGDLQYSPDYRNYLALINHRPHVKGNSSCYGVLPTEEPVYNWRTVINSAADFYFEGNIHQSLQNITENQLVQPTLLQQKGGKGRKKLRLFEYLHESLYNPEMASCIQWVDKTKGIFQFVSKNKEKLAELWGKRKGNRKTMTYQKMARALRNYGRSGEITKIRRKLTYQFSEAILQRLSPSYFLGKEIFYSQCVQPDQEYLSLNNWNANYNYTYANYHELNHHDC
Particulars: protein: recombinant; tags: N-terminal GST; dsDNA, one strand shown. The gist of the method: as §1

Experiment [5] concerns the target ELF4 (Homo sapiens, UniProt Q99607 1-663). As to conditions: protein: recombinant; tags: N-terminal GST; dsDNA, one strand shown. The essentials: as §1
In experiment [6] the target is T3, ELK4 (Homo sapiens, UniProt P28324-2 1-405).
T3 sequence: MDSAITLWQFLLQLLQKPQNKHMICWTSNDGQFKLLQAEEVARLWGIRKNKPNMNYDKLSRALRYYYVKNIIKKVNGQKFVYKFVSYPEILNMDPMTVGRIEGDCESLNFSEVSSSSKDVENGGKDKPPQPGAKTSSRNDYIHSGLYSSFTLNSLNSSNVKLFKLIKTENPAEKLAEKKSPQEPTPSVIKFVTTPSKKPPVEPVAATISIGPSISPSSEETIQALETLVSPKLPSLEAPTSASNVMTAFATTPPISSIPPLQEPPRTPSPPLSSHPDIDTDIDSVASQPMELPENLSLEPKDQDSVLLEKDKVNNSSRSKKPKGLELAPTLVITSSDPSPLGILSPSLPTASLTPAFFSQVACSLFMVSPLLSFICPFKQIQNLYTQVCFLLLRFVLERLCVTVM
Particulars: protein: recombinant; tags: N-terminal GST; dsDNA, one strand shown. The gist of the method:
as §1

Experiment [7] addresses T4, ETV2 (Homo sapiens, UniProt O00321 1-342).
T4 sequence: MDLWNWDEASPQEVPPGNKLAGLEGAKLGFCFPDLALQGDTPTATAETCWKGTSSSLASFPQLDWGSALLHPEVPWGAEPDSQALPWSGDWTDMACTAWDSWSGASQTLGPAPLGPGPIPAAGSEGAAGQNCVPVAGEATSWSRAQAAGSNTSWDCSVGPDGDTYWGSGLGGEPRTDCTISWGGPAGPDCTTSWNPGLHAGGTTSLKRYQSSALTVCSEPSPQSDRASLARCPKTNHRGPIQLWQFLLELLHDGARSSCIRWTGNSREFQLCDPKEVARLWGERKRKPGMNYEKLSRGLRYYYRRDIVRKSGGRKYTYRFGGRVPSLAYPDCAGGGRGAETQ
As to conditions: protein: recombinant; tags: N-terminal GST; dsDNA, one strand shown. The essentials:
as §1

Experiment [8] deals with T5, ELF3 (Homo sapiens, UniProt P78545 1-371).
T5 sequence: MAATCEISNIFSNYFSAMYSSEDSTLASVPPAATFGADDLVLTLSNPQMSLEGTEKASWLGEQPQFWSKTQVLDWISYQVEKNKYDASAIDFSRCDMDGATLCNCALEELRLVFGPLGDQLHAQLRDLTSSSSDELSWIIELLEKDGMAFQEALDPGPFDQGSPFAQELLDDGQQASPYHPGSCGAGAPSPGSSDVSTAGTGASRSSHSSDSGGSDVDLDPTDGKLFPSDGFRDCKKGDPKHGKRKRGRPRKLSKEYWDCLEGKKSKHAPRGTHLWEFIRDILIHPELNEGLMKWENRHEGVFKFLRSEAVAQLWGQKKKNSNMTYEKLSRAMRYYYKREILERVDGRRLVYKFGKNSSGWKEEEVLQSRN
Particulars: protein: recombinant; tags: N-terminal GST; dsDNA, one strand shown. The gist of the method:
as §1

In experiment [9] the target is CRX (Homo sapiens, UniProt O43186 1-299). As to conditions: protein: recombinant; tags: N-terminal GST; dsDNA, one strand shown. The gist of the method:
as §1

Experiment [10] addresses ETV1 (Homo sapiens, UniProt P50549 1-477). As to conditions: protein: recombinant; tags: N-terminal GST; dsDNA, one strand shown. The essentials: as §1
Experiment [11] addresses T6, ERF (Homo sapiens, UniProt P50548 1-548).
T6 sequence: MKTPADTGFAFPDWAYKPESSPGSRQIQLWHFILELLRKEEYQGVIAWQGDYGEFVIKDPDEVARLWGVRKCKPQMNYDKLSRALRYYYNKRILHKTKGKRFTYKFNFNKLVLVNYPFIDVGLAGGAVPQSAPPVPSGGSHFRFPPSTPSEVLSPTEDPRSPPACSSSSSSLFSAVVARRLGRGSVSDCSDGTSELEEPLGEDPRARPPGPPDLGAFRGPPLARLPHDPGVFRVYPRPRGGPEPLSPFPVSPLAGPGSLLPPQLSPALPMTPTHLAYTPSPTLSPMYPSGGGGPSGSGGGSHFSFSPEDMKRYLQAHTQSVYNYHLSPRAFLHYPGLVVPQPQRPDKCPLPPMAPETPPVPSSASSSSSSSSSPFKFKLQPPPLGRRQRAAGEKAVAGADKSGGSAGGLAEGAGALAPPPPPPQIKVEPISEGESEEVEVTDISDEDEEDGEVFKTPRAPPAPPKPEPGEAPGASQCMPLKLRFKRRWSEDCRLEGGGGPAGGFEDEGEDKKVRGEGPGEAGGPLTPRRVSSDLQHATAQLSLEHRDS
Particulars: protein: recombinant; tags: N-terminal GST; dsDNA, one strand shown. The gist of the method: as §1

Experiment [12] has as its target T7, ETV3L (Homo sapiens, UniProt Q6ZN32 1-361).
T7 sequence: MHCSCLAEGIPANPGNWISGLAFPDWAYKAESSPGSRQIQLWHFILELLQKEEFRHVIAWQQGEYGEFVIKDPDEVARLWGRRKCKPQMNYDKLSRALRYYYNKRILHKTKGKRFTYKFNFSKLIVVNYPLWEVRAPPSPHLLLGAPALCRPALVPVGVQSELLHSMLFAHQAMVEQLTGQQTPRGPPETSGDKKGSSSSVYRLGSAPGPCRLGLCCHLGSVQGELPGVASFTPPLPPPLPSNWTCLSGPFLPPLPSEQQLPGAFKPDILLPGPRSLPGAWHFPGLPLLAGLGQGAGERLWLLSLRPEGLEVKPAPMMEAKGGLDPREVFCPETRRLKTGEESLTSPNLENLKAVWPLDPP
Particulars: protein: recombinant; tags: N-terminal GST; dsDNA, one strand shown. The essentials:
as §1

The target of experiment [13] is T8, ETS2 (Homo sapiens, UniProt P15036 1-469).
T8 sequence: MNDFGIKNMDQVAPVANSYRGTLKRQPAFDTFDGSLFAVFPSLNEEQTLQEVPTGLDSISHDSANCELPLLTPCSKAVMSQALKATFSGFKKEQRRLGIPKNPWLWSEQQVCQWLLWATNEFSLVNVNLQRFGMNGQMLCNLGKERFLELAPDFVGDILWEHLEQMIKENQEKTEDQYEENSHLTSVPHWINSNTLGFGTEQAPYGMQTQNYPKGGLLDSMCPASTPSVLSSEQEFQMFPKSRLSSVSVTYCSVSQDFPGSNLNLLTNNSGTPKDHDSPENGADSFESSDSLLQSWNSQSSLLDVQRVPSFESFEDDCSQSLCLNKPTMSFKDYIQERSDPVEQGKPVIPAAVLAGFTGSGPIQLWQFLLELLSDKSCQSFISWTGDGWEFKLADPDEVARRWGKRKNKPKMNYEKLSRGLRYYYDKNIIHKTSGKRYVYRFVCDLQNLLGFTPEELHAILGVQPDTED
Particulars: protein: recombinant; tags: N-terminal GST; dsDNA, one strand shown. The gist of the method:
as §1

The target in experiment [14] is T9, SPDEF (Homo sapiens, UniProt O95238 1-335).
T9 sequence: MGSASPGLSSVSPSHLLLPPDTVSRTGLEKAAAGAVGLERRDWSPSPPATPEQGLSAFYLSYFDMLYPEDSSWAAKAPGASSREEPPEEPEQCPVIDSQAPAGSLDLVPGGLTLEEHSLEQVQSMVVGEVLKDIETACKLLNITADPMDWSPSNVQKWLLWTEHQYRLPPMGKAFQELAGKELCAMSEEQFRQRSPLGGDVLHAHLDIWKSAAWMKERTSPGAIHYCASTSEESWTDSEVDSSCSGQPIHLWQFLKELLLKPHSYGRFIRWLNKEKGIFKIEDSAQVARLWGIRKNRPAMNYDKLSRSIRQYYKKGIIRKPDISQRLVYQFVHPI
As to conditions: protein: recombinant; tags: N-terminal GST; dsDNA, one strand shown. The gist of the method: as §1

The target in experiment [15] is T10, ETV7 (Homo sapiens, UniProt Q9Y603 1-341).
T10 sequence: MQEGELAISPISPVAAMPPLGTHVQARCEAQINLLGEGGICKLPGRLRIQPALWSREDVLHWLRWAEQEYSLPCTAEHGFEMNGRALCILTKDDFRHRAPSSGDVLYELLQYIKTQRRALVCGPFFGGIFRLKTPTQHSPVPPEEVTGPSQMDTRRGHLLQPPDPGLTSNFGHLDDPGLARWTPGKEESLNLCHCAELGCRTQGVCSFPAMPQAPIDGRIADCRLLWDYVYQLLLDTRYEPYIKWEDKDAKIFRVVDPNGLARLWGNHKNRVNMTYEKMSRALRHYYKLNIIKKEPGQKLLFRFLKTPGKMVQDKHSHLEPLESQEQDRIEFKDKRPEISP
Particulars: protein: recombinant; tags: N-terminal GST; dsDNA, one strand shown. The essentials:
as §1

Experiment [16] has as its target T11, ELF5 (Homo sapiens, UniProt Q9UKW6-2 1-255).
T11 sequence: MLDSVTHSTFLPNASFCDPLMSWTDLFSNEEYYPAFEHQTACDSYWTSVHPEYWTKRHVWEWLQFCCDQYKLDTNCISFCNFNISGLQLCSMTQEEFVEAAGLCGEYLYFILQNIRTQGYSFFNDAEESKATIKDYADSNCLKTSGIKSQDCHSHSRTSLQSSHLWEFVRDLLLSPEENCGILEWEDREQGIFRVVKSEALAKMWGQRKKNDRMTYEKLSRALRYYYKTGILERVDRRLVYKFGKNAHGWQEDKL
As to conditions: protein: recombinant; tags: N-terminal GST; dsDNA, one strand shown. The essentials:
as §1

Experiment [17] addresses T12, ETV3 (Homo sapiens, UniProt P41162-2 1-143).
T12 sequence: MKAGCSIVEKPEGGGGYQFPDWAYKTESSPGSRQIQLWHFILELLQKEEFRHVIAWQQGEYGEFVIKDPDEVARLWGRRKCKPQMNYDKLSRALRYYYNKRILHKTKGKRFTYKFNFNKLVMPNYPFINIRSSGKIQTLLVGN
As to conditions: protein: recombinant; tags: N-terminal GST; dsDNA, one strand shown. The gist of the method: as §1

For experiment [18], the target named is ETV6 (Homo sapiens, UniProt P41212 1-452). Particulars: protein: recombinant; tags: N-terminal GST; dsDNA, one strand shown. The essentials:
as §1

ETV5, sequence (P41161 whole entry): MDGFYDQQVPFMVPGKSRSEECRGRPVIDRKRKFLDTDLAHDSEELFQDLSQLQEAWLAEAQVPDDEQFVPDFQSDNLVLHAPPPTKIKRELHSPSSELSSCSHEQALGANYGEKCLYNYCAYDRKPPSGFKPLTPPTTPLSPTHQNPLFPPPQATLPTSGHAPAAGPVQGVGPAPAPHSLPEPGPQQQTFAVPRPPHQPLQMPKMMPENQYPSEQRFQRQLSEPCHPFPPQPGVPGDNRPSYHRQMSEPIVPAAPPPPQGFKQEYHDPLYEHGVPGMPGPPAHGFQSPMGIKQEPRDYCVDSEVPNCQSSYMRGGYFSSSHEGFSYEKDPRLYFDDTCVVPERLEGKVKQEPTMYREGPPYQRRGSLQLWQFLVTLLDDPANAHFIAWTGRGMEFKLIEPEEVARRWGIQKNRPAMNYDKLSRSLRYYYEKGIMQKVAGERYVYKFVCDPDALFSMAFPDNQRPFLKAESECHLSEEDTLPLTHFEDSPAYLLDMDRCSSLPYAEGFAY
ELF4, sequence (Q99607 whole entry): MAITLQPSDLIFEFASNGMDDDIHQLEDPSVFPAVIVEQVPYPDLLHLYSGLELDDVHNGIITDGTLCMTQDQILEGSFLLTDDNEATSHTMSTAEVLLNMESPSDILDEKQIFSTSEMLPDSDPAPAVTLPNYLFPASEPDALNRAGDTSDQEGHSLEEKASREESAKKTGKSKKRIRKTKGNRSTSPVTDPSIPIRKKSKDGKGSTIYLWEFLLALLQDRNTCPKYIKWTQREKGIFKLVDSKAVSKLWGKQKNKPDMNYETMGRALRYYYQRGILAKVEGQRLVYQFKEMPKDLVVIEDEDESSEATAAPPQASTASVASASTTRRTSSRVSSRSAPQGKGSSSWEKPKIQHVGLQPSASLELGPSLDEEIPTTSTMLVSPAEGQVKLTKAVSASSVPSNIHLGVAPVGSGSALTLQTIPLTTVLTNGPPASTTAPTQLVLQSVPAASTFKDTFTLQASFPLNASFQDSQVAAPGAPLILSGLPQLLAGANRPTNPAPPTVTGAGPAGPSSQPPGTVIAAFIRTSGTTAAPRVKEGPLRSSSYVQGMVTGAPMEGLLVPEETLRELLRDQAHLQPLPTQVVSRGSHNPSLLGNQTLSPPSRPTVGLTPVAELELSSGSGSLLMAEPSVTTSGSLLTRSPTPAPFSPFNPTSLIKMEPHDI
CRX, sequence (O43186 whole entry): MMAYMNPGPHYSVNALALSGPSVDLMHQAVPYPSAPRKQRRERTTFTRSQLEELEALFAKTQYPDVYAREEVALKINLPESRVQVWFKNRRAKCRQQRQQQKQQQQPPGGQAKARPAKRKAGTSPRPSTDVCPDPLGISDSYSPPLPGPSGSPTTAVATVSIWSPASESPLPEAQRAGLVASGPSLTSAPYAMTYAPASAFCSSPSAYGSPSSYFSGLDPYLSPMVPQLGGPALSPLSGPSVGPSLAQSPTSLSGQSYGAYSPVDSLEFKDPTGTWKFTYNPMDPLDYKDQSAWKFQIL
HSF1, sequence (Q00613 whole entry): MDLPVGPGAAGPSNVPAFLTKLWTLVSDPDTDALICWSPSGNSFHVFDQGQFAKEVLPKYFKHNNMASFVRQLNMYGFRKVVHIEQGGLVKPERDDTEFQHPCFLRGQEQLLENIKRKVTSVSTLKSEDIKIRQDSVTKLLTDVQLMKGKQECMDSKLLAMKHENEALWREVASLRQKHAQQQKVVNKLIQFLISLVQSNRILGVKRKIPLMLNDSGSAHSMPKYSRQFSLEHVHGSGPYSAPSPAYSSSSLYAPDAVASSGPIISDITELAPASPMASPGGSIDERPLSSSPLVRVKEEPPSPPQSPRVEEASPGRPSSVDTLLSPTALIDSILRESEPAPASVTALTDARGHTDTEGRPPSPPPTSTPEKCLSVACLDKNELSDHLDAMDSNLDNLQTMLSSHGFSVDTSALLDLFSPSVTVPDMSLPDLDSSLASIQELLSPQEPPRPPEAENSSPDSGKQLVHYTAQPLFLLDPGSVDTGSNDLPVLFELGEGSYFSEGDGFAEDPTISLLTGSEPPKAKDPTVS
ETV6, sequence (P41212 whole entry): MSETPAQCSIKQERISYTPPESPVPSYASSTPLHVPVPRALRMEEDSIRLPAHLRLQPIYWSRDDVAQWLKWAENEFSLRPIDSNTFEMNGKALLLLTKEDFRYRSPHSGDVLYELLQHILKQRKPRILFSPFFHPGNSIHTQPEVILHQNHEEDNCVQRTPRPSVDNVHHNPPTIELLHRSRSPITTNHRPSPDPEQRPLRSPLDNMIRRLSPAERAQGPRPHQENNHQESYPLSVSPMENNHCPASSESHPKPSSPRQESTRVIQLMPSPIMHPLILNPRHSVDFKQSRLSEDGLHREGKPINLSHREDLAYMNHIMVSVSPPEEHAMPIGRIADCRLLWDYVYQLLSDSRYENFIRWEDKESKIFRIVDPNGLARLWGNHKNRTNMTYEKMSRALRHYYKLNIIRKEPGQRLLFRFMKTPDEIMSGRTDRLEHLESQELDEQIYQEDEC
ETV1, sequence (P50549 whole entry): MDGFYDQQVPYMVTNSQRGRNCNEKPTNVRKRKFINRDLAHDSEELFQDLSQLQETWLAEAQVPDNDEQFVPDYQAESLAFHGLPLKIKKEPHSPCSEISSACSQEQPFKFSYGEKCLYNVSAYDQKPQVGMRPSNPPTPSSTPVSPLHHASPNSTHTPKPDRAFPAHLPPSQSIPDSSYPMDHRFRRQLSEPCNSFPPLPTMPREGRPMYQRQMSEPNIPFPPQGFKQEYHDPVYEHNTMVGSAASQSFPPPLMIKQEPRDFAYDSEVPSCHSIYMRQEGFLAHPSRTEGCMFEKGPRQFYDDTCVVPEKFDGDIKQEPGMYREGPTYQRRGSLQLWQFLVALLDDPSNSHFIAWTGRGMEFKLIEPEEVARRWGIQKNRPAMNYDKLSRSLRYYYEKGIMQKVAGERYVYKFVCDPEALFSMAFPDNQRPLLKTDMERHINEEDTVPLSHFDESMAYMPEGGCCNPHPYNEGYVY

With AACTAA, the binding signal in [1] is 1.35 fold enrichment (6-mer frequency, TF over GST control); in experiment [2], 1.39 fold enrichment (6-mer frequency, TF over GST control); in experiment [3], 1.44 fold enrichment (6-mer frequency, TF over GST control); in [4], 1.3 fold enrichment (6-mer frequency, TF over GST control); in experiment [5], 1.45 fold enrichment (6-mer frequency, TF over GST control); in experiment [6] it was 1.3 fold enrichment (6-mer frequency, TF over GST control). For the same sequence, the binding signal is 1.24 fold enrichment (6-mer frequency, TF over GST control) in [7]; 1.3 fold enrichment (6-mer frequency, TF over GST control) in experiment [8]; 1.84 fold enrichment (6-mer frequency, TF over GST control) in experiment [9]; 1.39 fold enrichment (6-mer frequency, TF over GST control) in experiment [10]; 1.36 fold enrichment (6-mer frequency, TF over GST control) in experiment [11]; 1.25 fold enrichment (6-mer frequency, TF over GST control) in experiment [12]. Also, the binding signal in experiment [13] is 1.4 fold enrichment (6-mer frequency, TF over GST control); in [14] it was 1.31 fold enrichment (6-mer frequency, TF over GST control); in [15], 1.33 fold enrichment (6-mer frequency, TF over GST control); in experiment [16], 1.38 fold enrichment (6-mer frequency, TF over GST control); in [17], 1.29 fold enrichment (6-mer frequency, TF over GST control); in experiment [18] it was 1.42 fold enrichment (6-mer frequency, TF over GST control).
